14 molecules from PubChem BioAssay (NCI) can be followed below.

About 83,000 compounds went through this panel and 20% of them were active in at least one assay; those are over-represented in the sample as a whole.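 A percent growth of 40 corresponds to 60% growth inhibition; 0 means no net growth; -100 means all cells died. Active threshold: below 10.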 A number with no mark means an inactive call. The source made the active and inactive calls.

Some test systems named below: T-47D breast; BT-549 breast; MDA-MB-435 melanoma; SW-620 colon; MCF7 breast; HCT-116 colon; HCC-2998 colon; KM12 colon.
Holding throughout (assay): NCI-60 one-dose screen, 48 h (100 = growth as untreated, 0 = no growth, -100 = all killed)
Conditions in all cases: 10 µM unless noted

On to `c1ccc(CNCCN(CCNCc2ccccn2)Cc2ccc3ccccc3c2)nc1`, for which the growth in the test with T-47D breast was -4.67% (active); in the test on BT-549 breast, 30.3%; in the test with MDA-MB-435 melanoma it was 11.4%; with SW-620 colon it was 13%; with MCF7 breast it was 3.36% (active); in the test on HCT-116 colon, -9.29% (active). Also, the growth with HCC-2998 colon was -18.3% (active); with KM12 colon, 12.5%.
For the molecule `Cc1ccc(-c2cc(-c3nnc(SCC(=O)c4ccccc4)o3)c3ccccc3n2)cc1`, the growth is 93% with T-47D breast; 93.4% with BT-549 breast; 93.5% with MDA-MB-435 melanoma; 101% in the test on SW-620 colon; 91.2% with MCF7 breast; 99% in the test with HCT-116 colon. Also, the growth was 99.6% in the test with HCC-2998 colon and 94.1% with KM12 colon.
In the case of `CCCC(C)(C)COC(=O)c1cccc(N)c1`, the growth was 92% in the test with T-47D breast; 79.9% in the test with BT-549 breast; 111% in the test with MDA-MB-435 melanoma; 104% in the test on SW-620 colon; 91.7% with MCF7 breast; 84.9% in the test with HCT-116 colon. Moreover, the growth in the test on HCC-2998 colon was 96.9%; with KM12 colon, 106%.
Turning to `CC(C)(C)OC(=O)N1CCN(CCn2cc(C(F)(F)F)c3c(Cl)ncnc32)CC1`, the growth in the test on T-47D breast was 90.3%; in the test with BT-549 breast, 118%; in the test with MDA-MB-435 melanoma it was 47.1%; in the test with SW-620 colon, 12%; in the test with MCF7 breast, 87.4%; in the test with HCT-116 colon, 12.1%. In addition, the results for the growth in the test with HCC-2998 colon and in the test with KM12 colon were 86.1% and 95.9%, respectively.
Take `COc1cc2ncnc(Oc3ccc(NC(=O)Nc4ccc(CN5CCOCC5)c(C(F)(F)F)c4)c4ccccc34)c2cc1OC`: the growth with T-47D breast is 10.3%; in the test with BT-549 breast it was 25.2%; with MDA-MB-435 melanoma, 6.39% (active); with SW-620 colon it was 24.8%; with MCF7 breast, 8.45% (active); in the test on HCT-116 colon, 17.4%. Further, the growth was 75.9% in the test with HCC-2998 colon and 6.26% (active) in the test on KM12 colon.
Regarding `CN(C)C(=O)Nc1nc2cc(Cl)c(Cl)cc2[nH]1`, the growth in the test with T-47D breast was 52.5%; in the test on BT-549 breast it was 39.5%; with MDA-MB-435 melanoma it was -24.5% (active); with SW-620 colon it was 29.8%; with MCF7 breast, 15.4%; in the test on HCT-116 colon, 1.15% (active). Besides, the values for the growth in the test with HCC-2998 colon and with KM12 colon were 14.2% and 1.99% (active), respectively.
As for `O=C(N/N=C1\SCC(=O)N1c1ccccc1)c1cc(-c2cc3ccccc3o2)nn1-c1ccccc1`, the growth is 101% in the test with T-47D breast; 101% in the test on BT-549 breast; 102% in the test with MDA-MB-435 melanoma; 104% in the test on SW-620 colon; 99.9% in the test on MCF7 breast; 96.5% in the test on HCT-116 colon. In addition, the growth is 176% with HCC-2998 colon and 119% in the test with KM12 colon.
Take `CN1CCN(CC(O)COc2c(Br)c(Br)c(Br)c3c2OC(C)(C)C3)CC1` (configuration not stated): the growth in the test with T-47D breast is 81.3%; with BT-549 breast, 78.4%; with MDA-MB-435 melanoma it was 18.7%; in the test with SW-620 colon, 47.3%; in the test with MCF7 breast, 59.5%; with HCT-116 colon it was 20.7%. Also, the growth in the test with HCC-2998 colon was 12.4%; with KM12 colon, 57.2%.
With `O[C@@H]1CCO[C@H](c2ccc3ccccc3c2)C1`, the growth in the test on T-47D breast is 89.4%; in the test on BT-549 breast it was 105%; in the test with MDA-MB-435 melanoma, 106%; with SW-620 colon, 105%; in the test with MCF7 breast, 103%; in the test with HCT-116 colon it was 96.6%. Moreover, the growth in the test on HCC-2998 colon was 98.6%; in the test with KM12 colon it was 104%.
In the case of `CCCCCCCCN(CCCCCCCC)CC(O)c1cc(-c2ccccc2)nc2ccc(OC)cc12` (configuration not stated), the growth is 77% in the test on T-47D breast; 78.8% with BT-549 breast; 60.1% with MDA-MB-435 melanoma; 23.6% in the test on SW-620 colon; 67% in the test with MCF7 breast; 8.32% (active) in the test with HCT-116 colon. In addition, the growth in the test with HCC-2998 colon was 101%; in the test with KM12 colon, 82.9%.
Regarding `O=c1c2ccccc2sc2c(NCCN3CCOCC3)nc3ccccc3c12`, the growth is 52.2% in the test with T-47D breast; 73.7% in the test on BT-549 breast; 70.1% with MDA-MB-435 melanoma; 18% in the test with SW-620 colon; 43.7% in the test with MCF7 breast; 42.5% in the test on HCT-116 colon. Also, the growth in the test with HCC-2998 colon is 54.2%; in the test with KM12 colon, 30%.
Regarding `COc1ccc2c(c1)C(=O)/C(=C/c1cccc(OCC(=O)c3ccccc3)c1)O2`, the growth in the test on T-47D breast is -31.7% (active); in the test with BT-549 breast, -15.9% (active); in the test with MDA-MB-435 melanoma, 38%; with SW-620 colon, -82.7% (active); in the test on MCF7 breast, 32%; with HCT-116 colon, 0.433% (active). Also, the growth with HCC-2998 colon is -71.2% (active); in the test with KM12 colon it was 71.7%.
As for `Cc1c(Cl)ccc2c(C(=O)Cl)cc(-c3ccccc3)nc12`, the growth in the test with T-47D breast was 90.9%; with BT-549 breast it was 94.8%; in the test with MDA-MB-435 melanoma, 98.3%; in the test on SW-620 colon it was 97.5%; in the test on MCF7 breast, 87.6%; in the test on HCT-116 colon, 102%. For the same molecule, the growth in the test on HCC-2998 colon is 109%; in the test on KM12 colon, 102%.
With `O=C(Nc1ccc(-n2ccc3c(NC(=O)c4ccccc4)nccc32)cc1)c1ccc(Cl)c(C(F)(F)F)c1`, the growth is 62.3% in the test on T-47D breast; 37.6% in the test on BT-549 breast; 11.6% with MDA-MB-435 melanoma; -45.8% (active) in the test on SW-620 colon; -62.6% (active) in the test with MCF7 breast; -92.4% (active) in the test with HCT-116 colon. In addition, the growth was 19.7% in the test on HCC-2998 colon and -3.15% (active) in the test with KM12 colon.
